# The full list was thinned out, with hits kept by preference.
# ROS inducer: cancer cell ROS induction; U2OS ROS induction, H2DCF-DA fluorescence; 2% of 46,000 active; ROS induction (% of piperlongumine), % at 10 µM; in the data active means ROS induction above about 79%, passing the limit was not always enough;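 further: 0% = DMSO vehicle median and 100% = reference compound median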
# * marks the source's active call; other numbers are inactive results.
SMILES,ROS inducer
C[C@H](CO)N1C[C@H](C)[C@H](CN(C)C)Oc2ncc(-c3cc4ccccc4o3)cc2C1=O,4
Cc1ccc2c(c1)c1nc3ccccc3nc1n2CCN1CCOCC1,78*
C[C@@H]1CCCCO[C@@H](CN(C)C(=O)C2CCCCC2)[C@@H](C)CN([C@H](C)CO)C(=O)c2cc(NS(=O)(=O)c3ccccc3)ccc2O1,110*
COc1ccc(CCNc2nc(SCC(=O)c3ccc(F)cc3)nc3ccccc23)cc1OC,5
Cc1noc(C)c1S(=O)(=O)Nc1cccc2c1O[C@@H](CN(C)S(=O)(=O)c1ccc(Cl)cc1)[C@@H](C)CN([C@@H](C)CO)C2=O,6
COc1ccc(C#Cc2ccc3c(c2)[C@]2(C(=O)N3)[C@H](C(=O)N3CCc4cc(OC)c(OC)cc4C3)[C@H]3C(=O)O[C@H](c4ccccc4)[C@H](c4ccccc4)N3[C@@H]2c2ccc(OCCO)cc2)cc1,23
COc1ccc(C(=O)NC(CC(=O)O)c2ccc(Cl)cc2)cc1 (stereo unspecified),-22
CCOC(=O)CSc1nc(C)cs1,-14
COc1ccccc1S(=O)(=O)N(C)C[C@H]1OCc2cn(nn2)CCCC(=O)N([C@@H](C)CO)C[C@H]1C,-17
COc1cc(C(O)CCOC2OC(CO)C(O)C(O)C2O)cc2cc(-c3ccc4c(c3)OCO4)oc12 (stereo unspecified),-6
C[C@H](CO)N1C[C@H](C)[C@H](CN(C)Cc2ccc(Oc3ccccc3)cc2)Oc2ccc(NS(=O)(=O)c3ccc(F)cc3)cc2CC1=O,114*
O=C(CSc1nnc(-c2ccc(Cl)cc2)o1)Nc1ccccc1C(F)(F)F,-5
CC(=O)Nc1cccc(NC(=O)CNc2ccc(C(F)(F)F)cc2[N+](=O)[O-])c1,3
CSc1sc(C(=O)Sc2ccccc2)cc1S(=O)(=O)C(C)C,80*
C[C@H](CO)N1C[C@H](C)[C@H](CN(C)C(=O)Nc2ccccc2)Oc2ncc(-c3ccccc3)cc2C1=O,9
C[C@@H]1CN([C@H](C)CO)C(=O)c2cc(NS(=O)(=O)c3ccccc3)ccc2O[C@H]1CN(C)Cc1ccncc1,-1
C[C@@H]1CCCCO[C@@H](CN(C)C(=O)c2ccccc2)[C@@H](C)CN([C@H](C)CO)C(=O)c2cc(NS(=O)(=O)c3cccs3)ccc2O1,5
C[C@H](CO)N1C[C@H](C)[C@H](CN(C)Cc2ccc3c(c2)OCO3)Oc2ccc(NS(=O)(=O)c3ccc(F)cc3)cc2CC1=O,11
C[C@@H]1CN([C@H](C)CO)C(=O)c2cc(NC(=O)CCN3CCOCC3)ccc2O[C@H]1CN(C)C(=O)Nc1cccc2ccccc12,-6
COc1cccc(NC(N)=O)c1,-5
CC(C)S(=O)(=O)N[C@@H]1CCN(Cc2ccc(OCCO)cc2)C1,13
COc1ccc(CN(C)C[C@@H]2Oc3ccc(NC(=O)CCN4CCOCC4)cc3C(=O)N([C@H](C)CO)C[C@H]2C)cc1,-12
C[C@H]1CN([C@@H](C)CO)C(=O)Cc2cc(NC(=O)Cc3ccccc3)ccc2O[C@@H]1CN(C)C(=O)Nc1ccc(C(F)(F)F)cc1,14
CC(C)NC(=O)N(C)C[C@H]1Oc2c(NC(=O)Nc3ccc4c(c3)OCO4)cccc2C(=O)N([C@@H](C)CO)C[C@H]1C,90*
CC(C)(C)OC(=O)N1CCC[C@H]1/C=N/NC(=O)c1cccc(C(=O)NO)c1,-8
SMILES,ROS inducer
C[C@@H]1CN([C@H](C)CO)C(=O)Cc2cc(NC(=O)Nc3ccccc3)ccc2O[C@H]1CN(C)S(=O)(=O)c1cn(C)cn1,-11
CCOC(=O)c1cnc(N2CCOCC2)nc1N,29
C[C@@H]1CN([C@H](C)CO)C(=O)c2cccc(NC(=O)c3cnccn3)c2O[C@@H]1CN(C)C(=O)Nc1ccc(F)cc1,-8
COc1cccc(NC(=O)N(C)C[C@H]2OCc3cn(nn3)CCCC(=O)N([C@H](C)CO)C[C@@H]2C)c1,-5
C[C@H](CO)N1C[C@H](C)[C@H](CN(C)Cc2ccc3c(c2)OCO3)Oc2ccc(NS(=O)(=O)c3ccccc3)cc2CC1=O,-3
Cc1ccc(-c2nc(-c3ccc(Cl)cc3)cs2)cc1F,10
C[C@@H]1CN([C@@H](C)CO)C(=O)c2cccc(NS(=O)(=O)c3cn(C)cn3)c2O[C@@H]1CN(C)Cc1ccc2c(c1)OCO2,-8
COC(=O)C(CC#Cc1ccc2c(c1)[C@]1(C(=O)N2)[C@H](c2ccccc2OCCO)N2[C@H](c3ccccc3)[C@H](c3ccccc3)OC(=O)[C@H]2[C@@H]1C(=O)NC[C@H](O)c1ccccc1)C(=O)OC,205*
O=C(NO)c1ccc(C(=O)N/N=C/c2cc3c(cc2Br)OCO3)cc1,-16
Cc1ccc(CN(C)C[C@@H]2OCc3cnnn3CCCC(=O)N([C@@H](C)CO)C[C@@H]2C)cc1,-1
Cc1ccc(S(=O)(=O)Nc2ccc3c(c2)CC(=O)N([C@H](C)CO)C[C@@H](C)[C@@H](CN(C)S(=O)(=O)c2ccc(Cl)cc2)O3)cc1,94*
Cc1ccc(NC(=O)CC(C(=O)O)N(C)C)cc1 (stereo unspecified),-5
C[C@@H]1CN([C@@H](C)CO)C(=O)c2cc(NC(=O)CCCCCC(=O)Nc3ccccc3N)ccc2O[C@@H]1CN(C)Cc1ccc2c(c1)OCO2,-7
Cc1ccc(S(=O)(=O)Nc2ccc3c(c2)C(=O)N([C@@H](C)CO)C[C@@H](C)[C@@H](CN(C)Cc2ccc(Oc4ccccc4)cc2)O3)cc1,10
CC(C)NC(=O)Nc1cccc2c1O[C@H](CN(C)C(=O)Nc1ccccc1)[C@H](C)CN([C@@H](C)CO)C2=O,-3
O=S(=O)(N[C@@H]1CCCN(Cc2cccc(OCCO)c2)C1)c1ccc(Cl)c(Cl)c1,25
COc1cccc(S(=O)(=O)N(C)C[C@@H]2Oc3ncc(C#Cc4ccc(C(F)(F)F)cc4)cc3C(=O)N([C@H](C)CO)C[C@@H]2C)c1,129*
C[C@H](CO)N1C[C@H](C)[C@@H](CN(C)Cc2ccc3c(c2)OCO3)Oc2c(NC(=O)CCCCCC(=O)Nc3ccccc3N)cccc2C1=O,39
Cn1c(=O)[nH]c(=O)c2c1ncn2CC(=O)NCc1ccccc1,-6
C[C@H]1CN([C@@H](C)CO)C(=O)c2cccc(NC(=O)Nc3ccc4c(c3)OCO4)c2O[C@@H]1CN(C)C(=O)Nc1ccc(F)cc1,-5
C[C@@H]1C(=O)O[C@H](C)[C@H]1C[C@@H](O)[C@](C)(O)[C@H]1CC[C@@]2(O)C3=CC(=O)[C@@H]4C[C@@H](O)[C@@H](O)C[C@]4(C)C3CC[C@]12C (stereo partly specified),-9
CCOC(=O)c1cnc2ccc(OCC)cc2c1N1CCN(c2ccccc2)CC1,128*
COc1ccc(CCn2c(C)cc(O)cc2=O)cc1OC,0
CC1=CC(C)(C)N(C(C)C)C(=O)N1c1ccc(C)cc1,-1
CCc1ccccc1NC(=O)CSc1nc2cc(C(F)(F)F)ccc2s1,-8
SMILES,ROS inducer
C[C@@H]1CN([C@@H](C)CO)C(=O)c2cccc(NC(=O)Nc3ccc4c(c3)OCO4)c2O[C@@H]1CN(C)Cc1ccc(C(=O)Nc2ccccc2N)cc1,9
C[C@H](CO)N1C[C@H](C)[C@H](CN(C)S(=O)(=O)c2cn(C)cn2)Oc2ccc(NC(=O)c3ccncc3)cc2C1=O,-10
C[C@H]1CN([C@@H](C)CO)C(=O)c2cccc(NC(=O)C3CCOCC3)c2O[C@H]1CN(C)C(=O)NC1CCCCC1,-2
CCCN1C(=O)C(NS(=O)(=O)c2ccc(NC(C)=O)cc2)(C(F)(F)F)C2=C1CC(C)(C)CC2=O (stereo unspecified),-4
Cc1ccc(S(=O)(=O)Nc2ccc3c(c2)C(=O)N([C@H](C)CO)C[C@H](C)[C@@H](CN(C)Cc2ccc4c(c2)OCO4)OCCCC[C@@H](C)O3)cc1,95*
C=C1CC(O)C2C(=C)C(=O)OC2C2C(=C)C(OC3OC(CO)C(O)C(OC(=O)/C=C/c4ccc(O)c(O)c4)C3O)CC12 (stereo unspecified),7
CCOc1ncc(-c2nnnn2-c2ccc(C)cc2)c(-c2cccc(Cl)c2)n1,22
C[C@@H]1CN([C@H](C)CO)C(=O)Cc2cc(NC(=O)C3CCCCC3)ccc2O[C@H]1CN(C)CC1CC1,95*
CCOC(=O)Cc1n[nH]c(CC(=O)OCC)n1,-6
COc1ccc(S(=O)(=O)Nc2ccc3c(c2)C(=O)N([C@H](C)CO)C[C@H](C)[C@@H](CN(C)S(=O)(=O)c2ccc(OC)cc2)OCCCC[C@@H](C)O3)cc1,29
O=C(O)c1cccc(S(=O)(=O)NCC2CCCO2)c1 (stereo unspecified),11
CC(C)=CCc1cc2c(cc1O)O[C@H]1c3ccc(O)c(O)c3OC[C@@H]21,16
O=[N+]([O-])c1ccc(N2CCN(S(=O)(=O)c3ccc(F)cc3)CC2)cc1NCc1ccco1,27
